Source: PubChem BioAssay (several laboratories)
Shown is part of a subset that was picked to be rich in hits.
FAK inh = FAK kinase inhibitors, primary screen, biochemical | Focal adhesion kinase 1 (Homo sapiens), Q05397 | actives 0.84% (n = 97,000) | AID 727, 2007 | inhibition, %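 (tested at 7 µM)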 | biochemical FAK kinase activity assay; in the data active means inhibition above about 19%;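 further: 0% = DMSO and 100% = reference compound high control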
Mac1 fbg inh = inhibitors of CD11b/CD18 adhesion to fibrinogen, primary screen, K562 cells, luminescence | Integrin beta-2 (Homo sapiens) + Integrin alpha-M (Homo sapiens), P05107+P11215 | ATPlite luminescence; Mn2+ added to activate the integrin | inhibition, % at 10 µM | actives 0.54% (n = 93,000) | AID 1497, 2009;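 active means primary inhibition of 50% or more at 10 µM, then 40% or more on retest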
hDAT+cocaine = changed hDAT dopamine uptake under cocaine IC80, either direction, primary screen, cocaine antagonist project, cell-based, LLC-PK1 hDAT, [14C]-dopamine uptake, MLSMR; LLC-PK1 hDAT cells, [14C]-dopamine uptake with cocaine IC80; actives deviate in either direction; actives 1.3% (n = 110,000); Sodium-dependent dopamine transporter (Homo sapiens), Q01959; B-score at 10 µM;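 active means Z score or B-score, a plate-position-corrected score, falls beyond the plate's 99.7% confidence bounds, in either direction; inactive means both scores lie inside the 99.7% bounds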;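 further: scored against the spread of the other compound wells on the same plate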
D1 allo mod = D1 CRE-luciferase signal change, two-sided – cell-based, HEK293 D1, dopamine EC30, D1 allosteric modulator project, primary screen. dopamine EC30 potentiation; actives deviate in either direction. B-score at 10 µM. actives 5.9% (n = 58,000);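 active means luminescence count or its row- and column-corrected plate score outside the 99.7% band of the plate's sample wells, on either side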
Target sequence (P21728 whole entry, looked up): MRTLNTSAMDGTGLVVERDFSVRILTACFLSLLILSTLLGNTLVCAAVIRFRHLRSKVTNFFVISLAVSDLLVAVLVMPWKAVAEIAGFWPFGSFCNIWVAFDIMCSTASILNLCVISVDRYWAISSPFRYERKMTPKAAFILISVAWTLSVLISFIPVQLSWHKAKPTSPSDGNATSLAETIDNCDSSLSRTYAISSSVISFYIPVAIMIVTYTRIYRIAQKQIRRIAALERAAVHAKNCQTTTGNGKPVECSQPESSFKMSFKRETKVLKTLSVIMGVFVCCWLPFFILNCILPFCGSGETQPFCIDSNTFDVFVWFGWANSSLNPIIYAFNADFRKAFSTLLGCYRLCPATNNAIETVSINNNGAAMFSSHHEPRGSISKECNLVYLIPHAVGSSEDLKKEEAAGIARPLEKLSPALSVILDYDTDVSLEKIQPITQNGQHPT
Mac1 fbg enh = enhancers of CD11b/CD18 adhesion to fibrinogen, primary screen, K562 cells, luminescence; Integrin beta-2 (Homo sapiens) + Integrin alpha-M (Homo sapiens), P05107+P11215; ATPlite luminescence; activation, % at 10 µM; actives 0.07% (n = 93,000);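 active means 10 µM primary screen giving 50% or more activity, confirmed by 40% or more on retest at that dose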
PTK2B oligo ant = antagonists of Pyk2 self-association, primary screen, Q293 cells, FERM NanoBiT luminescence, HTS | Protein-tyrosine kinase 2-beta (Homo sapiens), Q14289 | active compounds read low | z-score (the deposit names both 25 µM and 10 µM) | actives 0.83% (n = 99,000);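 active means Z-score of -3 or lower, scaled per plate to the spread of control and sample wells; inactive means z-score above -3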;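 further: negative z-score means lost luminescence so less FERM oligomerization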
The depositor's hits bear a star; / = not tested or not shown.

SMILES	FAK inh	Mac1 fbg inh	hDAT+cocaine	D1 allo mod	Mac1 fbg enh	PTK2B oligo ant
Clc1cccc2sc(N3CCCC3)nc12	-1.1	-20.8	-0.327	-6.55*	6.5	1.33
CN1C(=O)c2cccc(NC(=O)Cc3ccccc3)c2C1=O	-1.9	3.6	-0.658	4.3	0.7	/
CCCCc1nc(N2CCOCC2)c(C#N)c2c1CCCC2	1.1	6.4	0.876	/	5.1	-1.03
COc1ccccc1N1CCN(CCCNC(=O)Nc2ccccc2)CC1	1.2	/	-0.0581	-4.78*	/	0.38
CC1(C)Cc2c(sc3nc(SCC#N)n(C4CCCCC4)c(=O)c23)CO1	/	/	/	25.7*	/	/
CN(C)C=NCCn1c(N2CCOCC2)nc2c1c(=O)n(C)c(=O)n2C	/	/	-0.871	-3.78*	/	0.27
CC(C)C(=O)N1CCC2(CC1)Oc1ccc(Cl)cc1C(=O)C21CC(c2cccnc2)=NO1 (configuration not stated)	/	/	0.656	/	/	/
Cc1ccccc1NC(=O)N1CCCC(c2nc(-c3ccc(F)cc3)no2)C1 (configuration not stated)	-1.3	0.5	3.05*	-0.179	-2.4	0.93
C[C@H](C(=O)C=[N+]=[N-])N1C(=O)c2ccccc2C1=O	-1.4	7.8	-7.13*	-0.096	-4.0	/
CCOc1ccc(S(=O)(=O)Nc2nc3ccccc3nc2Nc2ccc(N3CCOCC3)cc2)cc1	/	68.0	/	/	7.7	/
CCOC(=O)N1CCC(N2Cc3cccc(C(=O)Nc4ccc(CC)cc4)c3C2=O)CC1	3.0	0.3	4.03*	/	-2.1	0.14
COc1ccc(-c2noc(CCCC(=O)O)n2)cc1	/	-4.6	0.052	-5.55*	-0.9	0.58
O=C(O)c1cnc(-c2ccccc2)nc1Sc1cccc(Cl)c1	-8.4	61.7*	0.242	/	-5.5	-0.8
C=CCn1c(COc2ccc(Cl)cc2)nnc1SCC(=O)N1CC(=O)Nc2ccccc21	1.3	-4.5	2.31	-0.896	3.8	-0.34
CC(C)(C)NS(=O)(=O)c1ccc(OCC(=O)NCCC2=CCCCC2)cc1	-0.3	-6.1	0.488	/	-4.5	-0.36
CCOC(=O)c1sc(C)c2c(=O)n(CCCN3CCOCC3)cnc12	/	-3.9	0.000969	0.453	1.2	0.17
NS(=O)(=O)c1cc(C(=O)N2CCc3ccccc32)c(Cl)cc1Cl	-1.0	14.3	1.23	/	-4.5	0.34
COc1cc(C)c(N)cc1C(C)C	-3.2	0.4	-0.677	0.015	2.7	-0.04
Cc1ccsc1C(=O)OCC(=O)NCc1ccc2c(c1)OCO2	/	-0.8	-0.732	-0.405	-0.2	1.21
COc1ccc2c(c1)N(C)C(=O)CC(c1ccccc1)=N2	-4.5	-15.3	-0.197	-0.392	-2.6	-0.99
Cc1cccc(C(=O)NNC2=C(C(=O)C(F)(F)F)CCC2)c1O	-3.7	96.4*	0.107	/	-7.3	0.36
Cc1cccc(OCCCC(=O)NCc2ccco2)c1	3.7	1.3	-0.595	/	15.8	0.7
O=C(Nc1cc(Sc2ccccn2)cc([N+](=O)[O-])c1)c1cccc(Cl)c1	/	83.7	/	/	-7.0	/
CC1CC(=O)C2=C(C1)Nc1ncnn1C2c1ccccc1 (configuration not stated)	-0.2	-0.1	1.08	/	-3.9	0.84
CCOC(=O)Cn1nc(C)n(-c2ccccc2)c1=O	-2.7	/	-1.3	/	/	0.16
SMILES	FAK inh	Mac1 fbg inh	hDAT+cocaine	D1 allo mod	Mac1 fbg enh	PTK2B oligo ant
CCCCNC(=O)[C@@H]1CC=C[C@@H]2CCN(Cc3ccc(Cl)c(Cl)c3)C(=O)[C@@H]21	/	/	1.11	/	/	/
O=[N+]([O-])c1ccc(Sc2nccn2Cc2ccccc2)c([N+](=O)[O-])c1	-1.1	-24.9	-2.38	/	0.2	-0.59
CC1=C(C(=O)OCc2ccccc2)C(c2ccc3c(c2)OCO3)NC(=O)N1CCCC(=O)O (configuration not stated)	/	/	-0.0953	/	/	/
NC1=NC2(CCCCC2)n2c(nc3ccccc32)N1	-2.5	21.9	-0.648	-4.64*	2.1	-0.33
N#CC1(C#N)CC(C=O)=C(N)C1(C#N)CC(=O)C12CC3CC(CC(C3)C1)C2 (configuration not stated)	/	6.7	/	/	-0.1	/
CCCOC(=O)c1ccc(OCC(O)Cn2c(C)nc3ccccc32)cc1 (configuration not stated)	/	32.2	-0.153	-3.24*	-5.7	/
Cc1ccc(Cl)cc1N1CCN(S(=O)(=O)c2ccc3c(c2)OCCO3)CC1	-1.6	13.2	-1.02	-0.28	1.5	-4.2*
c1ccc(Cn2c(-c3cncs3)nc3ccccc32)cc1	1.3	7.0	-1.33	/	-1.5	-0.09
C/C(=C\c1ccccc1)C(=O)Nc1cc(C)on1	-0.8	5.8	-0.425	/	1.7	-0.54
Fc1ccc(Cn2nnc(-c3ccc(CN4CCOCC4)cc3)n2)cc1	2.5	-1.9	-7.95*	0.0302	5.0	-0.64
Cc1cc(C(=O)N(C)C)sc1-c1ccccc1	-0.4	/	0.356	/	/	-0.24
Fc1ccc(C(c2nnnn2Cc2cccs2)N2CCN(c3ccccc3)CC2)cc1 (configuration not stated)	-2.2	/	2.2*	/	/	-3.54*
C1=CC2CC1CC2CN1CCN(c2ccccc2)CC1 (configuration not stated)	/	-31.5	-1.26	-4.58*	-0.9	0.65
Cc1cccc(NC(=O)C2CCN(S(=O)(=O)c3cccc4cccnc34)CC2)n1	-4.1	0.4	0.0972	0	3.0	/
CC1(C)CCC23CC[C@]4(C)C(OC2=O)(C3C1)[C@H]1O[C@H]1C1[C@@]2(C)CC[C@@H](O)C(C)(C)C2CC[C@]14C (some centres not stated)	/	/	-0.668	/	/	/
CC(C)(CNC(=O)/C=C/c1ccc(F)cc1)CNC(=O)/C=C/c1ccc(F)cc1	/	6.5	/	/	0.8	/
COc1ccc(C(=O)/C=C/Nc2ccc([N+](=O)[O-])cc2C)cc1OC	-0.4	0.6	1.41	/	53.3*	-0.38
CCOc1ccccc1OCCCCCc1c(C)n[nH]c1C	-0.5	47.2	0.607	-2.42*	-9.1	-0.28
CCOC(=O)c1ccc(NC(=O)Nc2ccc3c(c2)OCCO3)cc1	0.6	/	1.4	-2.4*	/	-1.04
COc1cccc(N2CCN(c3c4c(nc5ncnn35)CCC4)CC2)c1	-2.5	51.4*	1.31	-0.642	-5.0	0.02
COc1ccc(C(=O)COC(=O)CCN2C(=O)[C@@H]3[C@H](C2=O)[C@@H]2C[C@H]3C(Br)C2Br)cc1 (some centres not stated)	/	4.7	/	/	0.6	/
Cc1ccccc1CN1CCN(CC2CC3C=CC2C3)CC1 (configuration not stated)	-0.3	9.4	-0.0241	/	-4.8	1.49
CCC1(C)Cc2ccccc2-c2nc(NCCO)[nH]c(=O)c21 (configuration not stated)	3.5	-2.8	-2.9*	/	4.9	-0.9
Brc1ccc2c(c1)c1nc3ccccc3nc1n2CCN1CCOCC1	/	/	/	4.3*	/	/
